Measured values reported in publication PMC5700166.

These sequences were tested against T1, GST-Nv-NF-kB (Ser allele) (Nematostella vectensis, UniProt A7UNT2 2-411) (assay: protein-binding microarray (PBM); PBM: ~300 nM protein, 6 mM HEPES pH 7.8, 80 mM KCl, 0.5 mM EDTA, 0.5 mM EGTA, 6% glycerol, 35 ng/ul poly-dIdC, 1% milk, 1 h, room temperature; Ap Aiptasia and Nv Nematostella (sea anemones) / Co Capsaspora / Aq Amphimedon (sponge) / Dm Drosophila / Hu human; RHD is the Rel homology domain; high values mean tight binding). Conditions: dsDNA, one strand shown.
T1 sequence: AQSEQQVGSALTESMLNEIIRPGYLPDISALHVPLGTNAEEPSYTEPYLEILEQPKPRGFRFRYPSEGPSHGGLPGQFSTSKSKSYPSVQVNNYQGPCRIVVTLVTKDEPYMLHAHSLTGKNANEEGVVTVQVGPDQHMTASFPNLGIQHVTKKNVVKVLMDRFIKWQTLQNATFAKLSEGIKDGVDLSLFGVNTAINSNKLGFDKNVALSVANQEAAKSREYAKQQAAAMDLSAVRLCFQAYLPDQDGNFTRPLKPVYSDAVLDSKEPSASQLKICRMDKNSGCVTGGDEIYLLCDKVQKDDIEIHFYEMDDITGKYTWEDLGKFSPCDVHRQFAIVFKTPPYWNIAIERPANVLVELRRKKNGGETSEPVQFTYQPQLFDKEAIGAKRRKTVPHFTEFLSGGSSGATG
Sequence “CCGATTAACATCACATATCCCCCTGATGTTAATCGGGTCTTGATTCGCTTGACGCTGCTG” has a binding signal of 6.2 z-score. “CCGATTAACATCAGTTGTCCCGCTGATGTTAATCGGGTCTTGATTCGCTTGACGCTGCTG” was tested, and the binding signal was 1.42 z-score. Sequence “CCGATTAACATCAGGGCACCCCCTGATGTTAATCGGGTCTTGATTCGCTTGACGCTGCTG” has a binding signal of 3.83 z-score. “CCGATTAACATCAAAATCACCCCTGATGTTAATCGGGTCTTGATTCGCTTGACGCTGCTG” was tested, and the binding signal was 3.66 z-score. With “CCGATTAACATCAGAAATACCCATGATGTTAATCGGGTCTTGATTCGCTTGACGCTGCTG” the binding signal was 4.71 z-score. Work on “CCGATTAACATCATGCCCGGGAATGATGTTAATCGGGTCTTGATTCGCTTGACGCTGCTG” yielded a binding signal of 1.07 z-score. “CCGATTAACATCATTTCCGGAAATGATGTTAATCGGGTCTTGATTCGCTTGACGCTGCTG” showed a binding signal of 1.02 z-score. Sequence “CCGATTAACATCATGGGGGGGAATGATGTTAATCGGGTCTTGATTCGCTTGACGCTGCTG” has a binding signal of 4.89 z-score. Work on “CCGATTAACATCAAGAGTCCCCCTGATGTTAATCGGGTCTTGATTCGCTTGACGCTGCTG” yielded a binding signal of 5.78 z-score. “CCGATTAACATCAAAAAGCCCCGTGATGTTAATCGGGTCTTGATTCGCTTGACGCTGCTG” gave a binding signal of 6.26 z-score. “CCGATTAACATCAAAATTCCCTGTGATGTTAATCGGGTCTTGATTCGCTTGACGCTGCTG” gave a binding signal of 6.24 z-score. “CCGATTAACATCAAGCCCCCCCCTGATGTTAATCGGGTCTTGATTCGCTTGACGCTGCTG” gave a binding signal of 4.25 z-score. “CCGATTAACATCAGGGGGGGACATGATGTTAATCGGGTCTTGATTCGCTTGACGCTGCTG” gave a binding signal of 4.34 z-score. Work on “CCGATTAACATCATGGGAAGGTTTGATGTTAATCGGGTCTTGATTCGCTTGACGCTGCTG” yielded a binding signal of 1.52 z-score. With “CCGATTAACATCAAACGTTCCCCTGATGTTAATCGGGTCTTGATTCGCTTGACGCTGCTG” the binding signal was 6.33 z-score. For “CCGATTAACATCAAAAATATTCCTGATGTTAATCGGGTCTTGATTCGCTTGACGCTGCTG”, the binding signal was 1.03 z-score. “CCGATTAACATCAAAACACCCCCTGATGTTAATCGGGTCTTGATTCGCTTGACGCTGCTG” showed a binding signal of 5.6 z-score. With “CCGATTAACATCAAGGGACTTCCTGATGTTAATCGGGTCTTGATTCGCTTGACGCTGCTG” the binding signal was 5.97 z-score. “CCGATTAACATCAGGCATTCCCATGATGTTAATCGGGTCTTGATTCGCTTGACGCTGCTG” was tested, and the binding signal was 1.11 z-score. Sequence “CCGATTAACATCAAGGAGTCCCCTGATGTTAATCGGGTCTTGATTCGCTTGACGCTGCTG” has a binding signal of 5.36 z-score. Work on “CCGATTAACATCAGGTATTTCCATGATGTTAATCGGGTCTTGATTCGCTTGACGCTGCTG” yielded a binding signal of 1.6 z-score. In the case of “CCGATTAACATCAATCCCCCCCGTGATGTTAATCGGGTCTTGATTCGCTTGACGCTGCTG”, the binding signal is reported as 4.97 z-score. “CCGATTAACATCAGGGGACGTTATGATGTTAATCGGGTCTTGATTCGCTTGACGCTGCTG” was tested, and the binding signal was 4.91 z-score. In the case of “CCGATTAACATCAGTACCGCGAATGATGTTAATCGGGTCTTGATTCGCTTGACGCTGCTG”, the binding signal is reported as 1.29 z-score. Work on “CCGATTAACATCATGGTACTTGTTGATGTTAATCGGGTCTTGATTCGCTTGACGCTGCTG” yielded a binding signal of 1.85 z-score. With “CCGATTAACATCAGACAACCCCCTGATGTTAATCGGGTCTTGATTCGCTTGACGCTGCTG” the binding signal was 4.56 z-score. Sequence “CCGATTAACATCAGGGATTTTTATGATGTTAATCGGGTCTTGATTCGCTTGACGCTGCTG” has a binding signal of 5.24 z-score. Sequence “CCGATTAACATCAAGCTCTAAGGTGATGTTAATCGGGTCTTGATTCGCTTGACGCTGCTG” has a binding signal of 1 z-score. For “CCGATTAACATCACCCCCTCCCCTGATGTTAATCGGGTCTTGATTCGCTTGACGCTGCTG”, the binding signal was 3.78 z-score. For “CCGATTAACATCAAAAGGAAATTTGATGTTAATCGGGTCTTGATTCGCTTGACGCTGCTG”, the binding signal was 1.08 z-score. With “CCGATTAACATCATCTCCCCCCATGATGTTAATCGGGTCTTGATTCGCTTGACGCTGCTG” the binding signal was 3.69 z-score. Sequence “CCGATTAACATCAAACATCCCCCTGATGTTAATCGGGTCTTGATTCGCTTGACGCTGCTG” has a binding signal of 6.41 z-score. “CCGATTAACATCAAATACCCCCCTGATGTTAATCGGGTCTTGATTCGCTTGACGCTGCTG” was tested, and the binding signal was 6.55 z-score. With “CCGATTAACATCACTCCCCCCCCTGATGTTAATCGGGTCTTGATTCGCTTGACGCTGCTG” the binding signal was 4.8 z-score. “CCGATTAACATCAGAAAAACACCTGATGTTAATCGGGTCTTGATTCGCTTGACGCTGCTG” gave a binding signal of 4.39 z-score. For “CCGATTAACATCAAAAGCCCCCATGATGTTAATCGGGTCTTGATTCGCTTGACGCTGCTG”, the binding signal was 5.01 z-score. For “CCGATTAACATCAGGGGGTGGAATGATGTTAATCGGGTCTTGATTCGCTTGACGCTGCTG”, the binding signal was 4.75 z-score.
